In PubChem BioAssay AID686978 (National Center for Advancing Translational Sciences (NCATS), 2013):
Among all 420,000 compounds or so, about 64,000 (15%) were called active. Another 27% or so got no clear call; they are omitted. Calls follow the shape of the dose curve; as a rule, active = well fitted inhibition curve with a large enough effect; inconclusive = small, poorly fitted or top-dose-only effect; inactive = flat fitted curve, though single readings scatter. The list is a sample of the results. A call without a number means that no potency is given here.

Experiment: qHTS for Inhibitors of human tyrosyl-DNA phosphodiesterase 1 (TDP1): qHTS in cells in absence of CPT; also: nearly all actives have a fitted effect of over 55% in size
Conditions: DT40 Tdp1-/- hTDP1 cells, no CPT, ATP luminescence, 48 h; activity change, negative = growth inhibition: at 46.2 µM (top of the series)
Outline: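 Luminescent ATP content (CellTiter-Glo) served as the growth readout. Knockout chicken DT40 cells expressing human TDP1 were exposed to compounds without camptothecin for a minimum 48 hr at 37 °C.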
Potency is read from the fitted curve at half-maximal effect.

Row | Compound | Potency
1 | O=C(CSc1ccc(-c2ccccn2)nn1)Nc1ccccc1 | 18.4 µM (active)
2 | O=C(NCCCN1CCCCC1)C1CCCN(c2ncnc3c2nc2n3CCCCC2)C1 (stereo not given) | inactive
3 | NC(=O)c1nsc(C(=O)N(CCCN2CCOCC2)C(C(=O)NC2CCCCC2)c2ccc(Cl)cc2)c1N (stereo not given) | inactive
4 | CC(=O)Oc1ccc(C(=O)Nc2nccs2)cc1 | inactive
5 | Cc1ccc(Cl)cc1NC(=O)CN1CCN(S(=O)(=O)N2CCOCC2)CC1 | inactive
6 | Cc1nn(C)cc1C(=O)Nc1ccccc1Br | inactive
7 | COc1ccc2nc(Nc3nc4cc5c(cc4s3)OCCO5)sc2c1 | inactive
8 | C=C1CCN([C@@H](Cc2ccccc2)C(=O)N2CCOCC2)S(=O)(=O)c2ccccc21 | inactive
9 | O=C(O)C1CCCCC1C(=O)N1CCN(S(=O)(=O)c2ccc(F)cc2)CC1 (stereo not given) | inactive
10 | CCc1ccccc1NC(=O)CSc1nnc([C@@H](NC(=O)OC(C)(C)C)C(C)CC)o1 (stereo not given in full) | inactive
11 | Cc1ccccc1Nc1nnc(C)c(=O)[nH]1 | inactive
12 | CSc1ccccc1NC(=O)Cc1ccc(Br)cc1 | inactive
13 | CN1CCN(Cc2c(O)ccc3c2oc(=O)c2ccccc23)CC1 | 11.6 µM (active)
14 | Cc1ccc(-n2nc(C)c(C(=O)O)c2-n2cccc2)cc1 | inactive
15 | O=C(COC(=O)C1CCCCC1)Nc1ccc([N+](=O)[O-])cc1 | inactive
16 | CCN(CC)C(=O)COc1coc(CN2CCN(Cc3ccccc3)CC2)cc1=O | inactive
17 | CC(NC(=S)Nc1ccc(OC(F)F)cc1)c1ccc(F)cc1 (stereo not given) | 16.4 µM (active)
18 | CNC[C@H]1OCc2cnnn2CCCC(=O)N([C@H](C)CO)C[C@@H]1C | inactive
19 | COc1ccccc1C(=O)Nn1cnnc1 | inactive
20 | Cc1noc(C)c1S(=O)(=O)N(C)C[C@H]1Oc2ccc(NC(=O)C3CC3)cc2C(=O)N([C@H](C)CO)C[C@@H]1C | inactive
21 | CC(=O)N1c2ccc(S(=O)(=O)N(C)CC(=O)N(C)Cc3ccccc3)cc2CC1C (stereo not given) | inactive
22 | CCOC(=O)C1CCN(CCC(=O)Nc2cccc(C)c2)CC1 | inactive
23 | O=C(NCCC1CCCCN1S(=O)(=O)c1ccc(Cl)cc1)C(=O)NCc1ccco1 (stereo not given) | 14.6 µM (active)
24 | COc1cc(/C=C2/C(=O)NN(c3ccc(F)cc3)C2=O)cc([N+](=O)[O-])c1O | inactive
25 | CC(C)c1cc(CN2CCOCC2)cc(C(C)C)c1O | inactive
26 | CCOC(=O)c1c(S(=O)(=O)Nc2ccc(CN3CCC(C)CC3)cc2)c(C)n(C)c1C | inactive
27 | COc1ccc([C@H]2CC(=O)C=C(c3ccc(CO)cc3)C2)cc1 | inactive
28 | CCOc1ccc(CN2CCC(n3nccc3NC(=O)C3CC3)CC2)cc1CO | inactive

Row | Compound | Potency
29 | CCOC(=O)Cc1ccc(NC(=O)Nc2c[nH]c(=O)[nH]c2=O)cc1 | inactive
30 | CC(C)CCn1c(CN(C)Cc2ccccc2)nc2c1c(=O)n(C)c(=O)n2C | 6.51 µM (active)
31 | O=S(=O)(O)c1nc2ccccc2n1Cc1ccc(Cl)cc1Cl | inactive
32 | COc1ccccc1CCNC(=O)c1cccn1-c1nnc(N2CCCCC2)s1 | 1.64 µM (active)
33 | O=C1CCC(C(=O)OCC(=O)Nc2ccc(OC(F)F)cc2)=NN1 | inactive
34 | COc1ccc(-c2nnc3n2CCCCC3)cc1 | inactive
35 | Cc1cc(N)n2nc(-c3ccc(C(C)(C)C)cc3)cc2n1 | 25.9 µM (active)
36 | CC(C)C(c1nnnn1C1CCCC1)N1CCN(c2ccccc2F)CC1 (stereo not given) | 18.4 µM (active)
37 | CC(CO)N1CCS(=O)(=O)CC1 (stereo not given) | inactive
38 | COc1cc2c(cc1O)C(SC)=NC(C)(C)C2 | 29.1 µM (active)
39 | CC(=O)Nc1ccc(S(=O)(=O)NCC2CCC(C(=O)NCCc3ccccc3)CC2)cc1 (stereo not given) | inactive
40 | COCCNc1nc(NCc2ccc(NC(C)=O)cc2)c2sccc2n1 | inactive
41 | CC(C)OCCCn1c(SCC(=O)c2ccccc2)nc2c(sc3ccccc32)c1=O | inactive
42 | C/C(=N/NS(=O)(=O)c1ccccc1)c1ccc(NC(=O)C(F)(F)F)cc1 | inactive
43 | CCc1cc(=O)oc2cc(OCC(=O)N3CCCc4ccccc43)ccc12 | inactive
44 | CCOc1ccc2nc(SC(CC)C(=O)Nc3cc(C)on3)sc2c1 (stereo not given) | 18.4 µM (active)
45 | COC(=O)C(C)n1cnc2c(nnn2-c2cccc(Cl)c2)c1=O (stereo not given) | inactive
46 | Cc1c2cnn(CC(=O)NCc3ccccn3)c(=O)c2c(C)n1Cc1ccc(Cl)cc1 | inactive
47 | Cc1nc(N)sc1-c1ccccc1 | inactive
48 | CC(=O)N=c1ncn(CC(COC(C)=O)OC(C)=O)c2nc[nH]c12 (stereo not given) | inactive
49 | O=C(Nc1c(-c2ccccc2)nc2c(Br)cc(Br)cn12)c1ccco1 | inactive
50 | Cc1cc(NC(=O)CN2C(=O)NC(CCc3ccccc3)C2=O)no1 (stereo not given) | inactive
51 | COC(=O)[C@@]1(Sc2ccc(C)cc2)CC(=O)N(c2cccc(SC)c2)[C@@H]1c1ccccc1 | inactive
52 | CN(C(=O)c1ccc2c(c1)N(Cc1cccc(Cl)c1)C(=O)c1ccccc1S2=O)C1CCCCC1 (stereo not given) | 23.1 µM (active)
53 | CCN1CCc2nc(NC(=O)c3cc(F)c(F)cc3Cl)sc2C1 | inactive
54 | COc1ccc(S(=O)(=O)NC(C)c2ccccc2)cc1C(=O)N1CCCCC1 (stereo not given) | inactive
55 | COc1ccc(S(=O)(=O)N2CCN(CC(=O)N3CCOCC3)CC2)cc1OC | inactive
